Screening data as filed in PubChem BioAssay.
This excerpt belongs to a sample that is enriched for hits.
RGS12 GoLoco inh-1 = inhibitors of human Gai1-RGS12 GoLoco interaction (red fluorophore). 230,000 tested, 0.44% active. Potency, µM (doses to about 61.6 µM), without a hit: at the highest dose activity, negative = inhibition, most hits filed as inhibitors. Gai1:RGS12 GoLoco peptide FP, rhodamine, 10 min. P63096; active = well fitted inhibition curve with a large enough effect, not every such curve was filed as active; inactive = no such curve, though single readings can be large or run the other way; also: potency is read from the fitted curve at half-maximal effect; % is scaled to controls: 0 for no effect and ±100 for the full control effect; nearly all actives have a fitted effect of over 30% in size
TexasRed fluor = alters Texas Red total fluorescence, flagging assay interference; 280,000 tested, 0.29% active; Potency, µM (highest dose often 106 µM), for inactives: at the highest dose fluorescence change, negative = quenching; TRb/SRC2 Texas Red total fluorescence interference; active = well fitted curve in either direction with a large enough effect; inconclusive = small, poorly fitted or top-dose-only effect; also: potency is read from the fitted curve at half-maximal effect; % is scaled to controls: 0 for no effect and ±100 for the full control effect
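Flags fluorescent or light-absorbing compounds by total fluorescence, S + 2P, at 555 nm excitation and 632 nm emission. Mixture: 20 nM Texas Red SRC2 peptide, 0.6 uM human TRb LBD, 1 uM T3, 5% DMSO; compound exposure 5 h at ambient temperature.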
ERG Ets-DNA blk = inhibitors of human ERG Ets domain-DNA interaction; Potency, µM (doses to about 76.9 µM), without a hit: at the highest dose FP activity, negative = inhibition, hits mostly inhibitors; AID 624246; 370,000 tested, 0.028% active; fluorescence polarization, His-ERG Ets domain / labelled DNA; active = well fitted inhibition curve with a large enough effect in the polarisation, with a control signal flat; inconclusive = small, poorly fitted or top-dose-only effect, or effect the other way, or a change in a side signal; inactive = no such curve, though single readings can be large or run the other way; the % refers to the polarisation;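 also: polarization taken with two DNA probes labelled with fluorescein and Texas red; potency is read from the fitted curve at half-maximal effect; % of control where 0% means no effect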
Target sequence (P11308 whole entry, looked up, the tested form may be a part): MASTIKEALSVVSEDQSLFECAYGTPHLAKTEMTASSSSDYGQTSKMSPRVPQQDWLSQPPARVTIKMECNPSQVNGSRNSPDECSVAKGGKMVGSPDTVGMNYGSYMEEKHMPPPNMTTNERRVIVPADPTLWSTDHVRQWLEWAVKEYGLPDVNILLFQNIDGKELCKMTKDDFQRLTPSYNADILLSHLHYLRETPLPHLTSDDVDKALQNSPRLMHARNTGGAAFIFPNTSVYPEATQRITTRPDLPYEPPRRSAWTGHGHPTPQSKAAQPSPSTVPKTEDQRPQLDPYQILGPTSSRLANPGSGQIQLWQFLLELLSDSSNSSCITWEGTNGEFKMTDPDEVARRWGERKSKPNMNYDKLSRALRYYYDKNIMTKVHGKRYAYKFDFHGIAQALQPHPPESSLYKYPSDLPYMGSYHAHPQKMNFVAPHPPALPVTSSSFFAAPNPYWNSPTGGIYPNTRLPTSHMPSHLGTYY
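His-tagged ERG Ets domain (1 uM in the protein solution; 300mM KCl, 50mM Tris-HCl, 1mM EDTA, 1mM DTT, pH 7.5) received compound, then a probe mix of 5 nM fluorescein-DNA and 100nM Texas-615-DNA. Fluorescence polarization was read for both dyes.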
TRb SRC2 PPI = TRbeta-SRC2 interaction inhibition | 280,000 tested, 0.065% active | TRbeta-SRC2 peptide binding, fluorescence polarization; receptor liganded with 1 µM T3 | P10828 | Potency, µM (highest dose often 106 µM), for the others: at the top dose activity change, negative = inhibition, hits mostly inhibitors;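 also: potency is read from the fitted curve at half-maximal effect; plate controls were bound peptide for no effect and peptide without receptor for full effect; nearly all actives have a fitted effect of over 50% in size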
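Fluorescence polarization of 20 nM Texas Red SRC2 peptide with 0.6 uM human TRb ligand-binding domain, in Tris buffer with 1uM T3 and 5% DMSO. Incubated 5 hr ambient; normalized to unbound and bound controls.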
RGS12 GoLoco inh-2 = confirmation of human RGS12 GoLoco motif inhibitors. Gai1/rhodamine-RGS12 GoLoco peptide fluorescence polarization. 110 tested, 50% active. shares compounds with RGS12 GoLoco inh-1. AID 2390. Potency, µM (top dose mostly 57.1 µM), for the others: at the top dose activity, negative = inhibition, actives largely listed as inhibitors
* marks the source's active call; other numbers are inactive results; ? = inconclusive; nt = not tested or not shown; ! = repeats disagree; [ ] = dose if it differs, or a comment. Unless noted, calls follow the shape of the dose curve; as a rule, active = well fitted curve in the direction sought with a large enough effect; inconclusive = small, poorly fitted or top-dose-only effect, or another doubt; inactive = no such curve, though single readings can be large; an effect the other way counts as inactive or inconclusive.

SMILES	RGS12 GoLoco inh-1	TexasRed fluor	ERG Ets-DNA blk	TRb SRC2 PPI	others
CCOP(=O)(OCC)OC(Cl)C(Cl)(Cl)Cl (stereo not given)	nt	3.0%[201 µM]	nt	-4.5%[201 µM]
Cc1nn(-c2cc(NS(C)(=O)=O)c(Cl)cc2Cl)c(=O)n1C(F)F	nt	-1.1%[201 µM]	nt	-4.4%[201 µM]
CCCCC(CC)COC(=O)c1ccc(C(=O)OCC(CC)CCCC)c(C(=O)OCC(CC)CCCC)c1 (stereo not given)	8.1%	-2.2%	nt	3.4%
C[N+]12CCC(CC1)C(C(O)(c1ccccc1)c1cccs1)C2 (stereo not given)	3.55µM*	-1.9%	nt	1.4%	RGS12 GoLoco inh-2=25.1µM*
[CH3][Hg][Cl]	25.1µM*	-3.6%	nt	-4.5%
CNC(=O)Oc1cc(C)c(SC)c(C)c1	nt	2.2%[201 µM]	nt	3.4%[201 µM]
CCCCC(CC)COC(=O)CCCCC(=O)OCC(CC)CCCC (stereo not given)	3.3%	-1.8%[201 µM]	28.2µM*	0.2%[201 µM]
CCn1c(C)[n+](CC(O)COCC2CC=CCC2)c2ccccc21 (stereo not given)	2.24µM*	0.0%	2.8%	-11.9%	RGS12 GoLoco inh-2=14.1µM*
O=c1c2ccccc2[se]n1-c1ccccc1	2.82µM*!	-0.8%	-0.2%	5.3%
Cc1ccc(O)cc1	-3.8%	-0.8%	nt	-1.5%
C[C@@H]1O[C@H](C[N+](C)(C)C)CS1	31.6µM*	0.1%	nt	-2.4%
CCCC[N+]12CCC(CC1)C(Cc1ccccc1)C2 (stereo not given)	2.0%	-2.2%	6.4%	1.8%	RGS12 GoLoco inh-2=4.2%
CCOP(=O)(OCC)C(NC(=O)c1ccccc1C)C(Cl)(Cl)Cl (stereo not given)	-12.5%	3.16µM*[quencher]	3.8%	-0.2%[53 µM]
COc1cccc(C(=O)NN(C(=O)c2cc(C)cc(C)c2)C(C)(C)C)c1C	nt	3.0%[201 µM]	nt	-0.2%[201 µM]
C1=Cc2cccc3cccc1c23	nt	-1.2%[201 µM]	nt	1.7%[201 µM]
CCOP(=O)(OCC)C(NC(=O)c1cccc2ccccc12)C(Cl)(Cl)Cl (stereo not given)	11.9%	31.6µM*[quencher]	8.1%	-17.2%[53 µM]
CCC[N+]12CCC(CC1)C(C(O)(c1ccccc1)c1ccccc1)C2 (stereo not given)	9.9%	-1.5%	2.2%	1.3%
C1CC[CH]([Sn]([CH]2CCCCC2)[CH]2CCCCC2)CC1	nt	0.9%[201 µM]	nt	7.0%[201 µM]
CNc1ccc2nc3ccccc3[n+](C)c2c1	nt	nt	5.01µM*	nt
C/C(=N\Nc1ccccc1)c1c(O)n(-c2ccccc2)c(=O)[nH]c1=O	8.9%	-0.7%	-0.2%	-4.8%
C[n+]1c2ccccc2nc2ccc(NCCO)cc21	nt	nt	7.94µM*	nt
C[N+]12CCC(CC1)C(=C(c1ccccc1)c1ccccc1)C2	11.2µM*	-8.0%	-1.7%	0.3%	RGS12 GoLoco inh-2=14.1µM*
OCCNc1c2c(nc3ccccc13)CCCC2	-2.6%	0.4%	-12.0%	7.1%
O=C1C=CC(=O)C=C1	1.78µM*!	-5.7%	2.8%	-3.9%
O=C1NC(=O)C(=Cc2ccc(Sc3ccccc3)o2)C(=O)N1	28.3%	-0.4%	?	0.3%
CN(N=O)c1cc(O)ccc1O	5.62µM*	12.6µM*[quencher]	nt	?	RGS12 GoLoco inh-2=?
CCOP(=O)(OCC)C(NC(=O)c1cccc(C)c1)C(Cl)(Cl)Cl (stereo not given)	3.5%	-2.5%	12.1%	-0.4%
C/C(=N\Nc1ccccc1)c1c(O)n(Cc2ccccc2)c(=O)[nH]c1=O	3.3%	0.0708µM*[quencher]	7.4%	-16.5%[53 µM]
O=C1NC(=O)N(c2ccc(Cl)cc2)C(=O)/C1=C\c1ccc(Sc2nc3ccccc3[nH]2)o1	-34.7%	44.7µM*[fluorescent]	131.3%	?
